Bioassay records as filed in PubChem BioAssay.
This is a sample that favours compounds with a hit; in the whole collection about 4.6% have one here.
ssDAF-12 act = S. stercoralis DAF-12 activation, primary screen. HEK293 ssDAF-12/GRIP1 lit1-tk-luc reporter, luminescence; % of 3 µM dafachronic acid response. activation, % at 6.8 µM. hit rate 1% among 370,000. AID 652126;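 active means activation above the mean over all tested compounds plus 3 SD, cut at about 0.9% in these data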
hcDAF12 agonist = H. contortus DAF-12 activation, primary screen. HEK293 hcDAF-12 lit1-tk-luc reporter, luminescence; 0% DMSO, 100% Δ7-dafachronic acid. AID 652067. activation, % at 6.8 µM. hit rate 1.4% among 370,000;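 active means activation above the mean of all tested compounds plus 3 SD, cut at about 5.5% in these data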
Wee1 degr inh = human Wee1 degradation inhibition, primary screen | reporter increase, % at 5 µM | hit rate 1.2% among 220,000 | HeLa Luc-Wee1K328M stability, luciferase luminescence; 100% = proteasome inhibitor MG132 effect | AID 1321;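 active means activation above the mean of all tested compounds plus 3 SD, set per screening run, cut at about 8.8% in these data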;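 further: cells exposed to compound for 20 h before luminescence read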
Target sequence (P30291 whole entry K328M): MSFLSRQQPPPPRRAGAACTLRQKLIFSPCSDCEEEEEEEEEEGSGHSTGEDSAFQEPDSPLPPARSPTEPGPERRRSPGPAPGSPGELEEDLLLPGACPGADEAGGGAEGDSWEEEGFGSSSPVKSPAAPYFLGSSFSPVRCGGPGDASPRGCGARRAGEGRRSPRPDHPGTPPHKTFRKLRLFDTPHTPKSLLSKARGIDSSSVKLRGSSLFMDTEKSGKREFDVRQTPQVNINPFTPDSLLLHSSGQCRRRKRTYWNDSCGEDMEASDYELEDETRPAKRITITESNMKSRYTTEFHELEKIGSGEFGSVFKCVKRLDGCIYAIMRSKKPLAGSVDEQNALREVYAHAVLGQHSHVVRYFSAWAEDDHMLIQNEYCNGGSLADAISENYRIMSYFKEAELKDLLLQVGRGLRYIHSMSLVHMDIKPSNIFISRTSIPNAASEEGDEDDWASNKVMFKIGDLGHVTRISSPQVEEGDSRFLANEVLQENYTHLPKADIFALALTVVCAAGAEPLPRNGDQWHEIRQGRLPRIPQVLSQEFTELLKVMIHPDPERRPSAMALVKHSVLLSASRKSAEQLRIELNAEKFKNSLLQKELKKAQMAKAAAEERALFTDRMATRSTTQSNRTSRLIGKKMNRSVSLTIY
hgDAF12 agonist = activates the H. glycines DAF-12 receptor ligand-binding domain; HEK293 GAL4-hgDAF12 UAS-luciferase reporter, agonist luminescence; normalized to butyrate control; activation, % at 6.8 µM; hit rate 1.8% among 370,000; AID 687014;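 active means activation above a cutoff set at the mean of all screened compounds plus 3 SD, cut at about 10% in these data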
DAX1 inh-1 = inhibits human nuclear receptor DAX1; HEK293 Gal4-DAX1 luciferase reporter, luminescence; inhibition, % at 6.75 µM; hit rate 0.99% among 340,000; P51843;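 active means inhibition above the mean over all tested compounds plus 3 SD, cut at about 4.2% in these data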;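 further: inhibition shows as a rise in luminescence from relieved DAX1 repression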
DAX1 inh-2 = DAX1 (NR0B1) inhibition, primary screen; HEK293T StAR-luciferase reporter, SF-1/DAX-1 repression relief; inhibition, % at 6.8 µM; hit rate 1.1% among 370,000;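 active means inhibition above the mean over all tested compounds plus 3 SD, cut at about 3.6% in these data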;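 further: higher inhibition means more luminescence from relief of DAX-1 repression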
Hits are given with their value; n = inactive; x = no result given.

SMILES	ssDAF-12 act	hcDAF12 agonist	Wee1 degr inh	hgDAF12 agonist	DAX1 inh-1	DAX1 inh-2
O=C(O)c1ccccc1/C=N/NC(=O)c1cc(-c2ccco2)nc2ccccc12	2.9	n	n	n	n	n
CCc1ccc(C(=O)CN2C(=O)NC3(CCCCCC3)C2=O)cc1	n	n	x	n	n	4.5
Cc1ccsc1C(=O)OCC(=O)NC1CCCCC1	n	n	x	10.8	n	n
CCN(C[C@H]1N[C@@](Cc2ccccc2)(C(=O)OC)[C@H]2C(=O)N(C)C(=O)[C@@H]12)C(=O)COc1ccccc1	n	n	x	n	n	n
COc1ccc(N2CCN(CCNS(=O)(=O)c3cccs3)CC2)cc1	n	n	x	n	x	n
COc1cccc(C(=O)NCC(=O)OCC(=O)NC2CCCCC2)c1	1.3	n	x	n	n	n
CCN1C(=O)/C(=C2\SC(N3CCOCC3)=NC2=O)c2ccccc21	n	n	x	n	n	n
COc1ccc2cc(C#N)c(SCC(=O)N3CCCC3)nc2c1	n	n	n	n	n	n
CC(C)=CCCC1(C)C=Cc2c(c(C)cc3c2[nH]c2cc(O)ccc23)O1 (centres undefined)	n	n	x	n	4.9	n
COc1ccc(-c2nc3c4ccccc4ccn3c2Cc2cccc(Cl)c2)cc1OC	1.1	n	x	n	x	n
O=S1(=O)CCSC[C@@H](CN2CCOCC2)N1	n	n	x	n	x	n
CCN1CCN(C(=S)Nc2ccc([N+](=O)[O-])cc2)CC1	n	n	n	n	n	n
Cc1nc(Nc2ccncc2)c2oc3ccccc3c2n1	n	n	n	n	n	n
CC(COc1ccc(F)cc1)CN1CCC(C(O)(c2ccccc2)c2ccccc2)CC1 (centres undefined)	n	n	x	n	x	n
Cc1cn([C@H]2C[C@H](O)[C@@H](CNCc3cc(Br)ccc3OCc3ccccc3)O2)c(=O)[nH]c1=O	n	n	x	n	n	n
CCn1c(SCC(=O)Nc2ccc(C(C)C)cc2)nnc1-c1ccc(C(C)(C)C)cc1	n	n	x	n	x	n
O=C(CN1C(=O)NC2(CCCCCC2)C1=O)c1ccc2c(c1)OCCO2	n	6.4	n	10.5	n	n
CC(=O)Nc1ccc(/C=C2\CCc3ccccc3C2=O)cc1	n	6.1	x	n	n	n
C/C(CC(=O)Nc1ccc(C)c(Cl)c1)=N\NC(=O)c1ccco1	1.0	n	n	12	n	n
CCc1cc(C(=O)N(CC)CC(=O)Nc2ccc(OC)cc2)sc1C	n	n	x	n	n	n
S=C1c2ccccc2CN1c1ccccc1	n	6.0	n	n	n	n
CC1CCN(C(=O)CSc2nnc(Cc3cc(=O)[nH]c(=O)[nH]3)n2-c2ccc(Cl)cc2)CC1	n	n	n	n	5.3	n
CCOC(=O)C1CCN(C(=O)c2cc3cc4ccc(OC)cc4nc3o2)CC1	n	n	x	n	n	3.8
c1ccc(CSc2nnc(NC3CCCCC3)s2)cc1	n	n	x	12	n	n
C=CCn1cnc2c(nnn2Cc2ccc(F)cc2)c1=O	n	n	n	n	4.6	n
SMILES	ssDAF-12 act	hcDAF12 agonist	Wee1 degr inh	hgDAF12 agonist	DAX1 inh-1	DAX1 inh-2
CC(C)NC(=O)c1cc(C2CCCCN2C(=O)OCCF)on1 (centres undefined)	n	n	x	n	x	n
COc1cc(-c2nc(N)n[nH]2)cc(OC)c1OC	n	n	9.6	n	n	n
CC1(C(=O)NCc2ccccc2)CSCC(=O)N1CCc1c[nH]c2ccccc12 (centres undefined)	n	n	x	n	x	n
Cc1ccc(Cc2cnc(NC(=O)C3CCCO3)s2)cc1 (centres undefined)	1.0	n	n	13	n	n
O=S(=O)(Nc1ccc(F)cc1)N1CCOCC1	n	n	x	n	n	n
CCc1ccccc1NC(=O)CSc1n[nH]c(C)c1[N+](=O)[O-]	n	n	n	n	5.3	n
COC(=O)CCC(=O)OC1(C)C(=O)C=C2C=C(C3CC3)N(CCc3c[nH]c4ccccc34)C=C2C1=O (centres undefined)	n	6.3	x	n	n	n
CC(Sc1ccccn1)C(=O)NC1CCCC1 (centres undefined)	n	n	x	n	n	4.4
O=c1cc(-c2ccc(C(F)(F)F)cc2)oc2ccccc12	n	n	x	n	n	n
C=CCSc1nc2c(N)ncnc2n1C1OC(CO)C(O)C1O (centres undefined)	n	n	x	n	n	n
Fc1cccc(-c2cc3nc4c(c(NCc5ccco5)n3n2)CCCC4)c1	n	n	n	11	n	4.2
CC(=O)Nc1ccc(C(=O)OCC(=O)N2CCC(Cc3ccccc3)CC2)cc1	n	n	x	n	n	n
